One assay has as its target Albumin (Bos taurus) (UniProt P02769). Nature of the assay: compounds binding labelled BSA control protein – biochemical, small-molecule microarray, Alexa647 label, 635/667 nm fluorescence, artefact control for SMM control protein annotation, profiling panel (AID 1118).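 Further: score merges 667 nm emission intensity and signal-to-noise per printed compound spot.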 The conditions noted are these: BSA-A647 binding, fluorescence 635 nm, higher = more signal.
The nature of assay [1]: probe aXIP binding to arrayed compounds – biochemical, NeuroSMM set, 635/667 nm fluorescence, primary screen (AID 1119).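 Further: probe is the protein aXip251-270 applied at 1 µg/mL to compound-printed slides; binding of probe to printed compounds measured as 667 nm fluorescence plus signal to noise.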 The conditions noted are these: small-molecule microarray, higher = more signal, called active from +8 up or from −8 down.
Assay [2] can be described thus: probe aNOTCH3 binding on compound microarray – biochemical, small-molecule microarray, 635/667 nm fluorescence, primary screen (AID 1120).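 Further: probe is a biotin-tagged antibody raised against NOTCH3 rather than NOTCH3 protein; score merges spot fluorescence near 667 nm with spot signal to noise.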 As to conditions: higher = more signal.
Assay [3] can be described thus: probe aNOTCH2 binding on compound microarray – biochemical, small-molecule microarray, 635/667 nm fluorescence, primary screen (AID 1121).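 Further: score merges feature fluorescence read at 667 nm with its signal to noise.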 As to conditions: higher = more signal.
Assay [4] concerns the target Carbonic anhydrase 2 (Homo sapiens) (UniProt P00918). Nature of the assay: compounds binding carbonic anhydrase 2 – biochemical, small-molecule microarray, Alexa647-labelled CAII, profiling panel (AID 1122). As to conditions: CAII-A647 binding fluorescence, higher = more signal.
A short description of assay [5]: COS7 lysate on small-molecule microarray, probe aHis, 635 nm (AID 1123).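 Further: z-score combines 667nm fluorescence intensity with signal-to-noise per printed compound spot.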 The conditions noted are these: COS7 cell lysate, fluorescence, higher = more signal.
A short description of assay [6]: probe aLAP1 signal on lysate-treated microarray – cell lysate, small-molecule microarray, COS7 lysate, primary screen (AID 1124).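 Further: lysate comes from COS7 cells expressing LAP1 and is applied at 0.3 µg/mL; score merges spot fluorescence near 667 nm with signal-to-noise over triplicate slides.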 As to conditions: probe aLAP1, fluorescence, higher = more signal.
A further assay relates to Sam68 (KHDRBS1). The assay is described as follows: compounds binding KHDRBS1 protein – biochemical, small-molecule microarray, 635 nm fluorescence, primary screen (AID 1125).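 Further: score merges 667 nm channel intensity with signal to noise over triplicate slides.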 The conditions noted are these: higher = more signal.
The test system of assay [7] is Chordin-like protein 2 (CHRDL2). Nature of the assay: compounds binding chordin-like 2 – biochemical, small-molecule microarray, 635 nm fluorescence, primary screen (AID 1126).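 Further: printed compound slides probed with Chrdl2 protein at 4 µg/mL for 1 h at 4 C; score merges 667 nm emission intensity with signal to noise over three replicate slides.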 The conditions noted are these: fluorescence 635 nm, higher = more signal.
Assay [8] deals with Concanavalin-A (Canavalia ensiformis) (UniProt P02866). Nature of the assay: compounds binding concanavalin A lectin – biochemical, small-molecule microarray, Alexa647 label, 635 nm, artefact control for SMM control protein annotation, primary screen (AID 1127).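 Further: z combines 667 nm emission intensity with signal-to-noise across three replicate slides.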 The conditions noted are these: ConA-A647 binding fluorescence, higher = more signal.
Sequence of Concanavalin-A (Canavalia ensiformis) (P02866 whole entry, looked up): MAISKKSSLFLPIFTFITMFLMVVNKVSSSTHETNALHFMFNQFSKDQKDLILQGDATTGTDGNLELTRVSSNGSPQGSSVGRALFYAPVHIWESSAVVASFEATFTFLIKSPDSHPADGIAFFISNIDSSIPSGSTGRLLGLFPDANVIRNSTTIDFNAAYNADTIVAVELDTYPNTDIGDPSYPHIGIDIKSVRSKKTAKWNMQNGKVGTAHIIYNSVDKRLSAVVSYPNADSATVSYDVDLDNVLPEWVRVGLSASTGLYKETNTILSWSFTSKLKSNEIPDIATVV
The nature of assay [9]: compounds binding Alexa647 anti-His antibody – biochemical, small-molecule microarray, 635 nm fluorescence, artefact control for SMM control protein annotation, primary screen (AID 1128).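 Further: score merges feature fluorescence with signal-to-noise for each printed compound spot.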 The conditions noted are these: higher = more signal.
Assay [10] relates to Human papillomavirus type 1a E7 protein (residues 1-88). Nature of the assay: HPV1a E7 small-molecule binders, primary screen, biochemical, small-molecule microarray, residues 1-88, 635 nm (AID 1129). The conditions noted are these: small-molecule microarray binding, fluorescence 635 nm; higher = more signal.
For assay [11], the target named is Focal adhesion kinase 1 (Homo sapiens) (UniProt Q05397). The assay is described as follows: PTK2 protein binding on printed compound slides – biochemical, small-molecule microarray, 635/667 nm fluorescence, BSA, DTT, primary screen (AID 1130).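 Further: composite of spot emission at 667 nm and signal to noise over triplicate slides.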 The conditions noted are these: 635 nm fluorescence, higher = more signal.
Sequence of Focal adhesion kinase 1 (Homo sapiens) (Q05397 whole entry, looked up): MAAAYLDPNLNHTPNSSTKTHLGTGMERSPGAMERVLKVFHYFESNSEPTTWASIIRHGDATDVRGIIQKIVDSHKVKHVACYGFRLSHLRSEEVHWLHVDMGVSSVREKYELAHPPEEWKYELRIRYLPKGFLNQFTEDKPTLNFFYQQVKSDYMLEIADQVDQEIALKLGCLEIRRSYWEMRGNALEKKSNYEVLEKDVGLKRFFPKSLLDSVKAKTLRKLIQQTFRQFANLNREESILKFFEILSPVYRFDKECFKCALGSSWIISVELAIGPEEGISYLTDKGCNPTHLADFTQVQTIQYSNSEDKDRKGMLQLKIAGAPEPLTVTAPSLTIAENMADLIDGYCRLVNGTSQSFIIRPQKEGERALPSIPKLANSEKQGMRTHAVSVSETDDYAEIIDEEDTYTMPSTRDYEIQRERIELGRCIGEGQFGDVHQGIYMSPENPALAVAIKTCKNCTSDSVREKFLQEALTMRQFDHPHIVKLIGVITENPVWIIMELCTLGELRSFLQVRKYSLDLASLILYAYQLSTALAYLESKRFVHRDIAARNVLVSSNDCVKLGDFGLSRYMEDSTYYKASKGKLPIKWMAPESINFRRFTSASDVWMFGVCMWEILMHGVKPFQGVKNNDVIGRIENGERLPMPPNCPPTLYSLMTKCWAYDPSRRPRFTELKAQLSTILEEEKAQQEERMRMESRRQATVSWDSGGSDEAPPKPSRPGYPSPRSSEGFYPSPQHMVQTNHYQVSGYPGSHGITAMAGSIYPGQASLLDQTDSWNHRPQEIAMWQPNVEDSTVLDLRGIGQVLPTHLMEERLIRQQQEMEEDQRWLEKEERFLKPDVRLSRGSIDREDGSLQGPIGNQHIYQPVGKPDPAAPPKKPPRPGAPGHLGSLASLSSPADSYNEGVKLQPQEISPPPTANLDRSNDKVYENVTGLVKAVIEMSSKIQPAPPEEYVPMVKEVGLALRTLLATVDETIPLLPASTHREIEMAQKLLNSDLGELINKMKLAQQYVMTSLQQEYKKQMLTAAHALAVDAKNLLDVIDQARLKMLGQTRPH
The subject of assay [12] is Fibrinogen (Alexa647-labelled). The assay is described as follows: Alexa647-fibrinogen binding to printed small molecules – biochemical, small-molecule microarray, 635/667 nm fluorescence, artefact control for SMM control-protein annotation, profiling panel (AID 1131).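 Further: z-score merges 667 nm fluorescence with per-spot signal-to-noise over triplicate slides.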 As to conditions: fibrinogen-A647 binding fluorescence, higher = more signal.
The target of assay [13] is Follistatin (Homo sapiens) (UniProt P19883). The assay is described as follows: FST protein binding to printed compounds – biochemical, small-molecule microarray, 635/667 nm fluorescence, primary screen (AID 1132). The conditions noted are these: 635 nm fluorescence, higher = more signal.
Sequence of Follistatin (Homo sapiens) (P19883 whole entry, looked up): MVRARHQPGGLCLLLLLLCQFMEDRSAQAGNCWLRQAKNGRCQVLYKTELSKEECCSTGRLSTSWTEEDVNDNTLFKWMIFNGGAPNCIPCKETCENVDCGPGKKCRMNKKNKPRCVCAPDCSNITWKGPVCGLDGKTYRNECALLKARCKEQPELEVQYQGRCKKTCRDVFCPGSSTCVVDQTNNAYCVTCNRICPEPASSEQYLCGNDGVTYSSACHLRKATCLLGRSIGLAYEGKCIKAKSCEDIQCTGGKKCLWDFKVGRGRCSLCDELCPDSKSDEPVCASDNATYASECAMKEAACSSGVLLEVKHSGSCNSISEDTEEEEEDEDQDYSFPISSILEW
For assay [14], the target named is Fibroblast growth factor 2 (Homo sapiens) (UniProt P09038). Nature of the assay: basic fibroblast growth factor binding to printed compounds – biochemical, small-molecule microarray, 635/667 nm fluorescence, primary screen (AID 1133). The conditions noted are these: FGF2, fluorescence 635/667, higher = more signal.
Sequence of Fibroblast growth factor 2 (Homo sapiens) (P09038 whole entry, looked up): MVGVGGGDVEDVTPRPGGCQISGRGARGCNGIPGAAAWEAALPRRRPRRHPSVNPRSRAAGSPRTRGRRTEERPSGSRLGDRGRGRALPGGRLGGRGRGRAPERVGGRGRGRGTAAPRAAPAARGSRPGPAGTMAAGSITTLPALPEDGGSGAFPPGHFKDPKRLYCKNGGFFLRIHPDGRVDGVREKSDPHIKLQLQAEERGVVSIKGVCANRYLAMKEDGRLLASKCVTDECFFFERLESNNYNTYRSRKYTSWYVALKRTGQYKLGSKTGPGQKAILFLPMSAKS
Assay [15] in a line: JC-1 mitochondrial potential readout, lung cancer cells – cell-based, A549, JC-1 fluorescence, basal, 24 h, 100 nL, profiling panel (AID 1138).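 Further: A549 lung adenocarcinoma cells under basal conditions with no added stimulus; test concentration not given here.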 The conditions noted are these: higher = more signal.
For another assay, the system named is Lefty1. Nature of the assay: Lefty1 protein binding to printed compounds – biochemical, small-molecule microarray, 635/667 nm fluorescence, primary screen (AID 1139). The conditions noted are these: fluorescence 635/667, higher = more signal.
The subject of assay [16] is wheat germ agglutinin (Triticum aestivum), Alexa647-labelled. Nature of the assay: Alexa647-WGA lectin binding to printed small molecules – biochemical, small-molecule microarray, 635/667 nm fluorescence, artefact control for SMM control-protein annotation, profiling panel (AID 1140).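 Further: score merges 667 nm feature emission with signal to noise over triplicate slides.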 As to conditions: WGA-A647 binding, 635 nm fluorescence, higher = more signal.
The target of assay [17] is Luciferin 4-monooxygenase (Photinus pyralis) (UniProt P08659). The assay is described as follows: inhibition of purified Photinus pyralis luciferase – biochemical, luminescence, purified enzyme, 2006 set, primary screen (AID 1141).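 Further: cell-free assay with purified firefly luciferase at 100 ng per well in PBS; test concentration not given here.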 As to conditions: purified firefly luciferase, SteadyGlo luminescence, 30 min; higher = more signal, called active from +8 up or from −8 down.
Sequence of Luciferin 4-monooxygenase (Photinus pyralis) (P08659 whole entry, looked up): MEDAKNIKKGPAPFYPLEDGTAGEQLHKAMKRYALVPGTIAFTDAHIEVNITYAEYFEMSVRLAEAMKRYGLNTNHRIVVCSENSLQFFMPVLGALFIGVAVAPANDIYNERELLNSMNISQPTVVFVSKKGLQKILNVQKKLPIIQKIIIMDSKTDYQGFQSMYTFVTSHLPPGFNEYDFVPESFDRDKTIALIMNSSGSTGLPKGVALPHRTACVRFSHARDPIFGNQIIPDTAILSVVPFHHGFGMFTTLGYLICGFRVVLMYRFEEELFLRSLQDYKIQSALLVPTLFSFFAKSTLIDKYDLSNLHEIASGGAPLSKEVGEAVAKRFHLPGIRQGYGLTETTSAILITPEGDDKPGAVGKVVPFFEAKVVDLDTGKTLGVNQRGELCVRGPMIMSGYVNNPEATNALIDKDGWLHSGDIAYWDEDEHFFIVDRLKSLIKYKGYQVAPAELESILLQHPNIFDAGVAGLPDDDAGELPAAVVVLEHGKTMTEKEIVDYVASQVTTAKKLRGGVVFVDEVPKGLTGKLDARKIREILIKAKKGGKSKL

We go through eight molecules from PubChem BioAssay.

Activity calls are given as the source filed them.

Sequence of Albumin (Bos taurus) (P02769 whole entry, looked up): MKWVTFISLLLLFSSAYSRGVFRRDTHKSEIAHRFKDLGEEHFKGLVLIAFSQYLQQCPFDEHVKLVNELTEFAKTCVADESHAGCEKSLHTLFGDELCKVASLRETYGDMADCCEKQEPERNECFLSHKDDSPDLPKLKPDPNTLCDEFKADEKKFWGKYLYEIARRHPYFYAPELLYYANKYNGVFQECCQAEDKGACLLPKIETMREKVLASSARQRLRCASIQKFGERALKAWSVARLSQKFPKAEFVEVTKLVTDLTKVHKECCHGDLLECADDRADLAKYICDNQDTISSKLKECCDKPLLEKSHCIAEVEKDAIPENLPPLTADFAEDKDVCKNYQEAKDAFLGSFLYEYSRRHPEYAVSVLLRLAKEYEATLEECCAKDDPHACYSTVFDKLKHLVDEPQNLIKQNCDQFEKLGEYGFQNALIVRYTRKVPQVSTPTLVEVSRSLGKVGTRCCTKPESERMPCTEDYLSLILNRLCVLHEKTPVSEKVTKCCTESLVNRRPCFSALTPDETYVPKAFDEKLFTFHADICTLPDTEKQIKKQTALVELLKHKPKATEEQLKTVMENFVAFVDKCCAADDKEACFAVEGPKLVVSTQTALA

With `C=C(COC)/C(=C/C[C@@H](OC(=O)c1ccncc1)c1ccccc1OCCO)c1cc(C(=O)OC)ccc1OC`, the composite z-score with Albumin (Bos taurus) is 0.247; in [2], -0.171; in assay [3], -0.132; in assay [4], 0.803; in [5], 0.107; in [6], 0.748. Further, the composite z-score was -0.227 in the assay with Sam68 (KHDRBS1); -1.12 in assay [7]; -0.71 in assay [8]; -1.25 in [9]; -0.975 in assay [10]; -0.478 in assay [11]. Besides, the composite z-score in assay [12] is -1.5; in assay [13] it was 0.249; in assay [14], -0.203; in the assay on Lefty1, -0.247; in assay [16], -1.12. For the same molecule, the composite Z-score in [1] is -0.476 (inactive). In addition, the z-score in [15] was 2.02; in assay [17], -2.4 (inactive).

With `O=C1c2ccccc2[C@](Cc2ccccc2I)(C(=O)NC2CC2)[C@H](c2ccc(CO)cc2)N1Cc1ccccc1C(F)(F)F`, the composite z-score was 0.502 in the assay with Albumin (Bos taurus); 0.134 in assay [2]; -0.0986 in assay [3]; 0.66 in assay [4]; 1.88 in assay [5]; 0.43 in assay [6]. Further, the composite z-score in the assay with Sam68 (KHDRBS1) was 0.456; in assay [7], -0.941; in assay [8], 0.847; in assay [9], 0.0698; in assay [10], 0.749; in assay [11], -0.226. For the same molecule, the composite z-score in assay [12] was found to be 0.938; in [13] it was 1.15; in [14] it was 0.0532; in the assay on Lefty1 it was 1.26; in assay [16] it was 1.15. In assay [1], the composite Z-score was 0.0029 (inactive). Further, the z-score in assay [15] is -0.254; in assay [17] it was 0.0135 (inactive).

In the case of `Cc1ccc([C@H]2C(C(=O)O)=C[C@@H](C(C)(C)C)N2S(=O)(=O)c2ccc(C)cc2)cc1`, the composite z-score came out at 0.966 in the assay with Albumin (Bos taurus); 0.305 in assay [2]; 0.0746 in assay [3]; 0.531 in assay [4]; 1.99 in [5]; 0.868 in assay [6]. Also, the composite z-score with Sam68 (KHDRBS1) was 1.31; in [7] it was -0.202; in [8], 1.21; in assay [9], 1.28; in [10], 1.24; in assay [11], 0.664. Besides, the composite z-score in [12] came to 0.999; in assay [13], 0.802; in assay [14] it was 0.557; with Lefty1 it was 0.367; in assay [16], 1.3. In addition, the composite Z-score in assay [1] was 0.0172 (inactive). In addition, the values for the z-score in [15] and in assay [17] were -0.918 and 1.48 (inactive), respectively.

With `COc1ccc([Si](C)(C)[C@H]2[C@H](CCO)O[C@@]3(C(=O)N(Cc4ccccc4)c4ccc(N5CCOC5=O)cc43)[C@@H]2C)cc1`, the composite z-score is 0.711 in the assay with Albumin (Bos taurus); 0.0311 in [2]; -0.149 in [3]; 0.299 in [4]; 0.644 in [5]; -0.174 in assay [6]. Moreover, the composite z-score in the assay on Sam68 (KHDRBS1) came to 0.832; in [7] it was 0.524; in [8], 1.15; in assay [9], 0.783; in assay [10], 0.981; in assay [11], 0.0096. In addition, the composite z-score turned out to be 0.773 in assay [12]; 0.701 in assay [13]; 1.11 in assay [14]; 0.385 with Lefty1; 0.986 in assay [16]. The composite Z-score in assay [1] was -0.326 (inactive). For the same molecule, the z-score in [15] was 0.571; in [17], 0.446 (inactive).

With `C#C[C@@H](CC)O[Si](C#CCCCC#N)(C(C)C)C(C)C`, the composite z-score with Albumin (Bos taurus) was 0.202; in assay [2], -0.0391; in [3], -0.174; in [4], 0.797; in [5], 1.59; in assay [6], -0.252. For the same molecule, the composite z-score is 0.441 in the assay with Sam68 (KHDRBS1); 0.106 in assay [7]; -0.193 in assay [8]; 2.55 in assay [9]; 0.0253 in [10]; 0.278 in [11]. Moreover, the composite z-score in assay [12] was -0.014; in [13] it was -0.295; in assay [14], 0.895; in the assay with Lefty1 it was 0.232; in [16] it was -0.0711. Moreover, the composite Z-score in assay [1] is -0.608 (inactive). For the same molecule, the z-score in assay [15] is 0.168; in [17], -0.732 (inactive).

Take `C=C(COC)/C(=C/C[C@@H](OC(C)=O)c1ccc(CO)o1)c1cc(C(=O)OC)ccc1OC`: the composite z-score with Albumin (Bos taurus) is -0.418; in assay [2] it was -0.0647; in assay [3], -0.133; in assay [4] it was 0.579; in assay [5], 0.694; in assay [6], 0.662. Also, the composite z-score in the assay with Sam68 (KHDRBS1) is 0.246; in assay [7] it was -0.228; in assay [8] it was 0.581; in assay [9] it was 0.291; in assay [10], 0.091; in [11], -0.198. In addition, the composite z-score in [12] was -0.341; in assay [13], 0.758; in assay [14] it was -0.314; in the assay on Lefty1 it was 0.933; in [16] it was -0.188. Further, the composite Z-score in assay [1] is 0.615 (inactive). Further, the z-score is 0.173 in [15] and -1.53 (inactive) in assay [17].

With `O=C1N[C@@H](Cc2ccccc2)C(=O)N2[C@@H]1C[C@@H](C(=O)O)[C@H]2c1ccc(O)cc1`, the composite z-score with Albumin (Bos taurus) was 0.145; in assay [2], 0.428; in assay [3] it was 0.0712; in assay [4], 0.757; in assay [5], 1.33; in [6] it was 0.341. The composite z-score in the assay with Sam68 (KHDRBS1) was 0.754; in assay [7], 1.1; in assay [8] it was 1.01; in [9], 2.01; in assay [10], -0.219; in assay [11], -0.11. In addition, the composite z-score in assay [12] amounted to 0.68; in assay [13], 1.35; in assay [14], 1.26; in the assay on Lefty1, 1.58; in [16], 0.828. Besides, the composite Z-score in [1] is 0.84 (inactive). Besides, the figures for the z-score in assay [15] and in assay [17] were 0.0945 and -1.43 (inactive), respectively.

As to `COCCOC(=O)N1C(=O)[C@@]2(c3cc(C#CCNC(N)=O)ccc31)[C@H](c1ccc(OCCO)cc1)N1[C@H](c3ccccc3)[C@H](c3ccccc3)OC(=O)[C@H]1[C@@H]2C(N)=O`, the composite z-score is 0.319 in the assay with Albumin (Bos taurus); 0.116 in assay [2]; -0.01 in [3]; 0.264 in [4]; 1.13 in [5]; 0.439 in assay [6]. The composite z-score in the assay with Sam68 (KHDRBS1) came to 1.13; in assay [7], 0.457; in assay [8], 1.08; in assay [9], 1.11; in assay [10], 1.14; in [11], 0.31. Also, the composite z-score in [12] was 0.663; in [13], 0.926; in [14] it was 0.258; in the assay with Lefty1 it was 0.43; in [16], 0.673. The composite Z-score in assay [1] was 0.658 (inactive). For the same molecule, the results for the z-score in [15] and in assay [17] were -0.405 and -1.83 (inactive), respectively.
